The text below walks through data of the supplement of paper PMC6555819.

Assay in all cases: PBM binding z-score (relative to random genomic background probes); higher = stronger binding; sequences stand for … in GC…GCGATTGACAGCGTAGAATGAAGG
Experiment [1] has as its system FXR:RXRa (NR concentration 270 nM, RXRa partner concentration 90 nM). A digest of the protocol: (§1)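 Ligand-free nuclear receptor dimers were applied to custom Agilent 4×180K protein-binding microarrays whose double-stranded probes carried direct-repeat seeds, single-nucleotide variants, half-site ablations and random human genomic background sequences in 34-nt variable regions. Incubation lasted 1 h. Binding z-scores were computed against the random background probes from regression-normalized fluorescence.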

Experiment [2] relates to LXRa:RXRa (NR concentration 270 nM, RXRa partner concentration 90 nM). A digest of the protocol: as §1
Experiment [3] deals with LXRa homodimer (NR concentration 270 nM). A digest of the protocol: as §1
Experiment [4] concerns LXRb:RXRa (NR concentration 270 nM, RXRa partner concentration 90 nM). A digest of the protocol:
as §1

Experiment [5] has as its system LXRb homodimer (NR concentration 270 nM). A digest of the protocol:
as §1

The subject of experiment [6] is PPARa:RXRa (NR concentration 270 nM, RXRa partner concentration 90 nM). A digest of the protocol:
as §1

The subject of experiment [7] is PPARg:RXRa (NR concentration 180 nM, RXRa partner concentration 90 nM). A digest of the protocol: as §1
The test system of experiment [8] is PPARg:RXRa 270nM:90nM, anti-RXR (NR concentration 270 nM, RXRa partner concentration 90 nM). The gist of the method: as §1
The test system of experiment [9] is PPARg:RXRa 30nM:10nM, anti-RXR (NR concentration 30 nM, RXRa partner concentration 10 nM). A digest of the protocol: as §1
For experiment [10], the system named is PPARg:RXRa 90nM:30nM, anti-RXR (NR concentration 90 nM, RXRa partner concentration 30 nM). A digest of the protocol:
as §1

Experiment [11] concerns PPARg:RXRa DBDmut IVT, anti-RXR (DBD mutation: RXRa K156A/R161A, NR concentration 270 nM, RXRa partner concentration 90 nM). A digest of the protocol:
as §1

The test system of experiment [12] is PPARg:RXRa IVT, anti-PPARg (NR concentration 270 nM, RXRa partner concentration 90 nM). A digest of the protocol: as §1
Experiment [13] relates to PPARg DBDmut:RXRa IVT, anti-PPARg (DBD mutation: PPARg1 K132A/R137A, NR concentration 270 nM, RXRa partner concentration 90 nM). A digest of the protocol:
as §1

For experiment [14], the system named is PPARg DBDmut IVT, anti-PPARg (DBD mutation: PPARg1 K132A/R137A, NR concentration 270 nM). The gist of the method: as §1
Experiment [15] deals with PPARg homodimer (NR concentration 180 nM). The gist of the method:
as §1

Experiment [16] deals with PXR:RXRa (NR concentration 270 nM, RXRa partner concentration 90 nM). The gist of the method:
as §1

In experiment [17] the test system is PXR homodimer (NR concentration 270 nM). The gist of the method: as §1
Experiment [18] has as its system RARa:RXR (NR concentration 270 nM, RXRa partner concentration 90 nM). A digest of the protocol:
as §1

The test system of experiment [19] is RARa homodimer (NR concentration 270 nM). A digest of the protocol: as §1
For experiment [20], the system named is RARb:RXRa (NR concentration 270 nM, RXRa partner concentration 90 nM). A digest of the protocol: as §1

Take TTACCAAGGTGAAGGTCGTTAATCCCTCTGTAGA: the PBM binding z-score is 1.32 in [1]; 1.12 in experiment [2]; -0.236 in [3]; 1.22 in [4]; -0.624 in [5]; 2.49 in [6]. Further, the PBM binding z-score in [7] came out at 2.65; in experiment [8] it was 3.89; in experiment [9], 1.82; in experiment [10], 3.43; in experiment [11] it was 1.67; in experiment [12], 3.05. Moreover, the PBM binding z-score is -0.743 in experiment [13]; -0.257 in experiment [14]; 0.621 in [15]; 1.28 in experiment [16]; 0.0227 in experiment [17]; 1.65 in experiment [18]. Besides, the PBM binding z-score in experiment [19] was -0.0474; in [20], 1.98.

With CCTGCTAGGTCATGGTCAGCCAATCTACAGTATG, the PBM binding z-score in experiment [1] was 3.64; in experiment [2], 2.66; in experiment [3], -0.0941; in experiment [4], 1.68; in [5], -0.0584; in experiment [6] it was 3.49. The PBM binding z-score in experiment [7] is 2.75; in experiment [8], 2.89; in experiment [9], 0.768; in experiment [10], 1.98; in experiment [11] it was 4.43; in experiment [12], 3.74. The PBM binding z-score in [13] is 0.352; in [14] it was 0.0677; in [15], 1.85; in [16], 1.21; in experiment [17] it was -0.386; in experiment [18] it was 2.49. Besides, the PBM binding z-score amounted to 0.141 in experiment [19] and 3.9 in experiment [20].

Take CCGACTGGGGCAAGGTTACCATTACGCACAGCCA: the PBM binding z-score in [1] was 0.0277; in experiment [2], 0.227; in experiment [3], -0.221; in experiment [4] it was 0.492; in experiment [5] it was -0.9; in experiment [6], 1.75. In addition, the PBM binding z-score in experiment [7] is 2.79; in [8], 3.17; in experiment [9], 0.732; in experiment [10] it was 2.4; in [11], 2.66; in [12] it was 3.49. In addition, the PBM binding z-score is -0.296 in [13]; -0.507 in experiment [14]; 0.706 in experiment [15]; 0.214 in experiment [16]; -0.376 in [17]; 0.792 in experiment [18]. Also, the figures for the PBM binding z-score in experiment [19] and in experiment [20] were 0.0733 and 1.56, respectively.

As to TCCAGTAGGTTACCAATGGGGCATTCAGCTTTCT, the PBM binding z-score in experiment [1] was 0.247; in experiment [2] it was 1.53; in experiment [3], -0.513; in [4] it was 0.676; in experiment [5], -0.862; in experiment [6], 1.6. Moreover, the PBM binding z-score was 1.15 in [7]; 2.54 in [8]; 2.63 in [9]; 2.39 in experiment [10]; 4.6 in experiment [11]; 4.34 in experiment [12]. Also, the PBM binding z-score in experiment [13] is -0.355; in experiment [14], -0.253; in experiment [15], 0.0888; in experiment [16], 0.286; in experiment [17], -0.589; in [18] it was 0.451. The figures for the PBM binding z-score in experiment [19] and in experiment [20] were -0.883 and 1.31, respectively.

On to CATCGGAGGACAACAGGAGGTCAGAGCTGCCAGA, for which the PBM binding z-score in experiment [1] was 1.42; in experiment [2] it was 2.43; in [3], 2.12; in experiment [4], 1.91; in experiment [5] it was -0.192; in [6], 2.39. For the same sequence, the PBM binding z-score was 0.842 in experiment [7]; 0.724 in [8]; -0.516 in experiment [9]; 0.267 in [10]; 0.575 in experiment [11]; 1.3 in experiment [12]. Besides, the PBM binding z-score is -0.47 in experiment [13]; -0.762 in [14]; 1.51 in experiment [15]; 2.23 in experiment [16]; 0.834 in experiment [17]; 2.69 in [18]. Moreover, the PBM binding z-score in experiment [19] is 0.396; in experiment [20] it was 3.08.
